{"source": "the supplement of paper PMC11865577", "note": "Where a name gives a salt, the structure may show the parent alone."}
{"system": "hsa-mir-191 loop", "test": "normalised indicator fluorescence (fraction of RNA + indicator signal without compound); higher = less displacement of indicator (weaker competition)", "conditions": "compound concentration: 5 uM; 30 min; indicator: TO-PRO-3 0.5 uM; RNA concentration: 0.5 uM", "summary_of_the_method": "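Displacement screen in 96-well plates: TO-PRO-1 or TO-PRO-3 indicator with RNA in 20 mM phosphate pH 7.0, 20 mM NaCl, 80 mM KCl. Each compound was added as 0.25 μL of 1 mM DMSO stock (about 5 uM final), and fluorescence was read after 30 min on an Infinite 200 PRO (excitation 485 or 620 nm). Values are indicator fluorescence after subtracting the buffer-plus-indicator blank, divided by the no-compound RNA-plus-indicator signal. Each is the mean of two independent experiments.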"}
{"smiles": "CC(=O)Oc1c(C)c(C)c2c(c1C)CCC(C)(CCC[C@H](C)CCC[C@H](C)CCCC(C)C)O2", "note": "(stereo not given in full) [Vitamin E Acetate]", "normalised indicator fluorescence": 1.05}
{"smiles": "COc1nccnc1NS(=O)(=O)c1ccc(NC(=O)/C=C/c2ccc([N+](=O)[O-])s2)cc1", "note": "[Necrosulfonamide]", "normalised indicator fluorescence": 1.02}
{"smiles": "CN(NC(=O)CC(=O)NN(C)C(=S)c1ccccc1)C(=S)c1ccccc1", "note": "[Elesclomol]", "normalised indicator fluorescence": 1.03}
{"smiles": "O=c1ccc2ccc(O)cc2o1", "note": "[7-Hydroxycoumarin]", "normalised indicator fluorescence": 1.06}
{"smiles": "O=C(O)/C=C/c1ccc(Cn2ccnc2)cc1", "note": "[Ozagrel hydrochloride]", "normalised indicator fluorescence": 0.992}
{"smiles": "Fc1ccc(-c2nc3n(c2-c2ccncc2)CCS3)cc1", "normalised indicator fluorescence": 1.08}
{"smiles": "O=[N+]([O-])c1ccc(-c2nc(-c3ccc(F)cc3)c(-c3ccncc3)[nH]2)cc1", "normalised indicator fluorescence": 1.03}
{"smiles": "OC[C@H]1O[C@@H](Oc2ccc(O)cc2)[C@H](O)[C@@H](O)[C@@H]1O", "note": "[Arbutin]", "normalised indicator fluorescence": 1.07}
{"smiles": "COc1ccc(O)cc1", "note": "[4-Methoxyphenol]", "normalised indicator fluorescence": 1.17}
{"smiles": "CCNC(=O)c1noc(-c2cc(C(C)C)c(O)cc2O)c1-c1ccc(CN2CCOCC2)cc1", "note": "[Luminespib]", "normalised indicator fluorescence": 1.05}
{"smiles": "O=c1cc(-c2ccc(O)cc2)oc2cc(O)cc(O)c12", "note": "[Apigenin]", "normalised indicator fluorescence": 1.05}
{"smiles": "O=C1O[C@H]([C@@H](O)CO)C(O)=C1O", "note": "[L(+)-Ascorbic acid]", "normalised indicator fluorescence": 1}
{"smiles": "O=c1ncn2nc(Sc3ccc(F)cc3F)ccc2c1-c1c(Cl)cccc1Cl", "note": "[Neflamapimod]", "normalised indicator fluorescence": 1.05}
{"smiles": "Cc1cccc(CC(=O)N2CCc3c2ccc(-c2cn(C)c4ncnc(N)c24)c3F)n1", "normalised indicator fluorescence": 1.06}
{"smiles": "CC(=O)O[C@H]1C[C@@]2(C)[C@@H](C[C@@H](O)[C@H]3[C@@]4(C)CC[C@@H](O)[C@@H](C)[C@@H]4CC[C@@]32C)/C1=C(\\CCC=C(C)C)C(=O)O", "note": "[Sodium fusidate]", "normalised indicator fluorescence": 1.05}
{"smiles": "CC(=O)CCCCn1c(=O)c2c(ncn2C)n(C)c1=O", "note": "[Pentoxifylline]", "normalised indicator fluorescence": 1.01}
{"smiles": "Cc1c(C)c2c(c(C)c1O)CC[C@@](C)(CCC[C@H](C)CCC[C@H](C)CCCC(C)C)O2", "note": "[Vitamin E]", "normalised indicator fluorescence": 1.06}
{"smiles": "O=C(NC(Cc1cc(=O)[nH]c2ccccc12)C(=O)O)c1ccc(Cl)cc1", "note": "(stereo not given) [Rebamipide]", "normalised indicator fluorescence": 1.14}
{"smiles": "NC(=O)c1ccc(N(C(N)=O)c2c(F)cccc2F)nc1-c1ccc(F)cc1F", "normalised indicator fluorescence": 1.01}
{"smiles": "CC(C)OC(=O)CCC/C=C\\C[C@@H]1[C@@H](CC[C@@H](O)CCc2ccccc2)[C@H](O)C[C@@H]1O", "note": "[Latanoprost]", "normalised indicator fluorescence": 1.03}
{"smiles": "CCCC(C(=O)OCCN(CC)CC)(c1ccccc1)c1ccccc1", "note": "[Proadifen hydrochloride]", "normalised indicator fluorescence": 1.04}
{"smiles": "COC1=C2C[C@@H](C)C[C@H](OC)[C@H](O)[C@@H](C)/C=C(\\C)[C@H](OC(N)=O)[C@@H](OC)/C=C\\C=C(/C)C(=O)NC(=CC1=O)C2=O", "note": "[Geldanamycin]", "normalised indicator fluorescence": 1.08}
{"smiles": "COc1ccc(C(=C2C(=O)Nc3ccccc32)c2ccc(OC)cc2)cc1", "normalised indicator fluorescence": 1.03}
{"smiles": "O=C1C[C@@H](c2ccc(O)cc2)Oc2cc(O)cc(O)c21", "note": "[Naringenin]", "normalised indicator fluorescence": 1.03}
{"smiles": "[I-].[K+]", "note": "[Potassium iodide]", "normalised indicator fluorescence": 1.08}
{"smiles": "CO[C@H]1/C=C/O[C@@]2(C)Oc3c(C)c(O)c4c(c3C2=O)C2=NC3(CCN(CC(C)C)CC3)NC2=C(NC(=O)/C(C)=C\\C=C\\[C@H](C)[C@H](O)[C@@H](C)[C@@H](O)[C@@H](C)[C@H](OC(C)=O)[C@@H]1C)C4=O", "note": "[Rifabutin]", "normalised indicator fluorescence": 1.01}
{"smiles": "O=C(O)/C=C/c1ccc(Cn2ccnc2)cc1", "note": "[Ozagrel]", "normalised indicator fluorescence": 1.05}
{"smiles": "CC1(C)OC(=O)C=C[C@]2(C)[C@H]3CC[C@@]4(C)[C@H](c5ccoc5)OC(=O)[C@H]5O[C@]54[C@]3(C)C(=O)C[C@@H]12", "note": "[Obacunone]", "normalised indicator fluorescence": 1.03}
{"smiles": "NNC(=O)c1ccncc1", "note": "[Isoniazid]", "normalised indicator fluorescence": 1.06}
{"smiles": "CC1=NN(c2ccccc2)C(=O)C1", "note": "[Edaravone]", "normalised indicator fluorescence": 1.11}
{"smiles": "CC(C)(O)[C@@H]1CC[C@](C)([C@H]2[C@@H](O)C[C@@]3(C)[C@@H]4C[C@H](O)[C@H]5C(C)(C)[C@@H](O[C@@H]6OC[C@@H](O)[C@H](O)[C@H]6O[C@@H]6O[C@H](CO)[C@@H](O)[C@H](O)[C@H]6O)CC[C@@]56C[C@@]46CC[C@]23C)O1", "note": "[Astragaloside III]", "normalised indicator fluorescence": 1.07}
{"smiles": "O=C(Nc1ccc2[nH]nc(-c3ccncc3)c2c1)[C@@H]1CCN(CC(=O)N2CCN(c3ccc(-c4ncccn4)cc3)CC2)C1", "normalised indicator fluorescence": 1.02}
{"smiles": "O=C(COc1ccc(Cl)cc1)NC1CCC(NC(=O)COc2ccc(Cl)cc2)CC1", "note": "(stereo not given)", "normalised indicator fluorescence": 1.04}
{"smiles": "Oc1cc(O)c2c(c1)O[C@H](c1ccc(O)c(O)c1)[C@@H](O)C2", "note": "[Cianidanol]", "normalised indicator fluorescence": 1.07}
{"smiles": "C[C@@H]1O[C@@H](O[C@@H]2[C@@H](O)[C@H](OCCc3ccc(O)c(O)c3)O[C@H](CO)[C@H]2OC(=O)/C=C/c2ccc(O)c(O)c2)[C@H](O)[C@H](O)[C@H]1O", "note": "[Verbascoside]", "normalised indicator fluorescence": 1.02}
